Data as given in PubChem BioAssay AID434970 (Sanford-Burnham Center for Chemical Genomics, 2010).
The whole screen tested about 11,000 compounds, of which about 310 (2.8%) were called active. This is one part of a sample in which actives are shown more often than they occur. Cut-off read from the data, not from the text of the source: active = activity change below about -85%; inactive = the rest. Starred links: 1 amine or outer side, 2 acyl side, 3 side chain; linkers in the order of their positions; H or OH if unused. Positions of bridges follow the written chain, without caps; N, C: chain ends. Non-standard residues stand in square brackets, D forms with d. Residues, ends and D or L forms follow the SMILES beside them. ξ: configuration not given here. hSer(Ph(2-I,4-NO2,6-CO)) = O=C([C@H](CCOc1c(I)cc([N+](=O)[O-])cc1C(=O)[*:3])N[*:1])[*:2]; ξD = NC(CC(=O)O)C(=O)O

system: intestinal alkaline phosphatase [Mus musculus]; assay: mouse intestinal phosphatase enzyme activation – biochemical, luminescence, single concentration, confirmation (AID 434970); conditions: purified mouse IAP, CDP-Star luminescence, 30 min, at 10 µM; activation factor: measured here: IAP activation factor, stronger effect = higher value; activity change, negative = activation: stronger effect = lower value

Structure (SMILES)	activation factor	activity change, negative = activation
COc1ccc(CC(=O)N[C@@H]2c3ccccc3CC[C@@H]2OCc2ccccc2)cc1	1.19	-18.9% (inactive)
CCOC(=O)C1=CN(Cc2cccc(F)c2)S(=O)(=O)NC1c1ccc(Br)cc1F (stereo unspecified)	0.921	7.85% (inactive)
COCC(C)NCc1cccc(OC)c1OC (stereo unspecified)	1.14	-14.2% (inactive)
CCOc1ccc2nc(SCC(=O)N(C)C3CCS(=O)(=O)C3)[nH]c2c1 (stereo unspecified)	0.928	7.2% (inactive)
COc1ccc(-c2noc(CCC(=O)N3CCN(c4ccc(C(F)(F)F)cc4)CC3)n2)cc1	1.05	-4.65% (inactive)
O=S1(=O)c2ccccc2OC(COCc2ccccc2)CN1Cc1ccccc1 (stereo unspecified)	1.13	-13.2% (inactive)
O=C(Nc1ccc2c(c1)nc1n2CCOC1)c1ccco1	1.29	-29.5% (inactive)
O=C(Nc1ccccc1)Nc1cccc2ccccc12	1.79	-78.8% (inactive)
CCOc1ccc(NC(=O)N2CCC(C(=O)c3ccc(F)cc3)CC2)cc1	1.07	-7.1% (inactive)
Cc1ccc2[nH]c(=O)c(C(c3nnnn3CC3CCCO3)N3CCCc4ccccc43)cc2c1 (stereo unspecified)	0.398	60.2% (inactive)
OC[C@@H]1[C@@H](c2ccccc2)C(c2ccc(F)cc2)=NN1c1ccccc1	1.65	-64.5% (inactive)
Cc1cccc(NC(=S)NC2CC3CCCC(C2)N3Cc2cccs2)c1C (stereo unspecified)	1.15	-14.8% (inactive)
Cc1cc(C)nc(-n2nc(C)c3c(C(F)(F)F)cc(=O)[nH]c32)n1	1.03	-2.7% (inactive)
CCOC(=O)c1ccc(NC(=S)NCCc2ccccc2F)cc1	1.3	-29.6% (inactive)
CC(C)(C)OC(=O)N[C@@H](Cc1ccccc1)c1nnc(SCC(=O)O)o1	0.956	4.4% (inactive)
Cc1ccc(-c2csc(N)n2)s1	0.219	78% (inactive)
CCCCc1ccc(CC(=O)O)cc1	0.907	9.3% (inactive)
CC(=O)NC1CC2CCCC(C1)N2C(=O)Nc1ccc(Cl)c(C(F)(F)F)c1 (stereo unspecified)	1.13	-13% (inactive)
O=C(NC1CCN(Cc2ccc(Cl)cc2)CC1)c1cn(-c2ccccc2)nc1-c1cccnc1	1.6	-60.3% (inactive)
Cc1cnc(-c2nnc(N(C)C(=O)C3CCOC3)s2)cn1 (stereo unspecified)	0.996	0.45% (inactive)
CC(=O)Nc1cccc(NC(=O)Nc2ccc(C)c(Cl)c2)c1	1.9	-89.6% (inactive)
CCN(CC(=O)Nc1ccc2c(c1)OCO2)Cc1nc2ccccc2c(=O)[nH]1	1.23	-23.5% (inactive)
O=C(Nc1ccc(-n2ccc(C(F)(F)F)n2)cc1)Nc1cccc(Cl)c1	1.92	-91.7% (active)
Cc1ccc(NC(=O)C2CC(=O)n3c(nc4ccccc43)N2)cc1Cl (stereo unspecified)	2.25	-125% (active)
Cc1ccc(CNC(=O)c2cc(-c3ccccc3)nn2Cc2cc(C)no2)cc1	2.26	-126% (active)

Structure (SMILES)	activation factor	activity change, negative = activation
CCOC(=O)C1=CN(Cc2cccc(-c3ccc4c(c3)OCO4)c2)S(=O)(=O)N(C)C1C (stereo unspecified)	1	-0.3% (inactive)
O=C(CCCOc1ccccc1)Nc1nncs1	1.02	-1.6% (inactive)
COc1ccc(N2CCN(S(=O)(=O)/C=C/c3ccccc3)CC2)cc1	1.07	-7.05% (inactive)
Cc1ccc(CNC(=O)C2(NC(=O)Nc3ccc(C)cc3)CCCCC2)cc1	2.98	-198% (active)
CCNS(=O)(=O)c1ccc(NC(=O)Nc2cccc(C(F)(F)F)c2)cc1	1.77	-76.7% (inactive)
Cc1cc(C)cc(NC(=O)C2CCN(S(=O)(=O)c3ccc4c(c3)NC(=O)C(C)S4)CC2)c1 (stereo unspecified)	1.96	-96% (active)
Cc1ccc(C(=O)NCC(=O)O)cc1S(=O)(=O)N1CCCCC1	0.994	0.55% (inactive)
O=P(OC1CCS(=O)(=O)C1)(c1ccccc1)c1ccccc1 (stereo unspecified)	0.921	7.85% (inactive)
COc1ccc(C2C(C(=O)N3CCN(c4ccccc4F)CC3)c3ccccc3C(=O)N2C)cc1 (stereo unspecified)	1.09	-9.15% (inactive)
CC(C)c1ccc(NC(=O)C(c2ccccc2)N2CC(=O)Nc3ccccc32)cc1 (stereo unspecified)	1.24	-23.8% (inactive)
S=c1[nH]ncn1/N=C/c1ccc(N2CCOCC2)cc1	1	-0.35% (inactive)
C=CCn1c(C)cc(C(=O)COC(=O)COc2ccccc2C#N)c1C	0.919	8.05% (inactive)
CC(C)c1ccc(NC(=S)NC2CCCCCC2)cc1	1.39	-38.9% (inactive)
O=C(NC[C@@H]1CC[C@@H](Cc2ccc(-c3ccccc3)cc2)O1)Nc1ccc(Br)cc1	4.1	-310% (active)
O=C(C[C@H]1C[C@H](C(=O)N2CCCCC2)[C@@]2(CCc3ccccc3)c3[nH]c4ccc(Cl)cc4c3CCN2C1=O)NCc1cccc(C(F)(F)F)c1	1.15	-15% (inactive)
CC1OC23CCCCC2C(C#N)(C(=N)O3)C1(C#N)C#N (stereo unspecified)	0.959	4.1% (inactive)
CCc1ccc(NC(=O)Nc2cccc(OC)c2)cc1	1.62	-62.5% (inactive)
CCc1cc(Cn2nc(-c3ccccc3)cc2C(=O)NCc2ccccc2OC)on1	1.99	-99.1% (active)
CC(=O)c1cccc(NC(=O)Nc2ccc(C(=O)N3CCOCC3)cc2)c1	1.06	-6.35% (inactive)
N#Cc1nc(-c2ccc(Cl)cc2)oc1NCc1ccco1	0.952	4.8% (inactive)
O=C1Nc2ccccc2C(O)(C(=O)NC2CC2)N1c1ccc(Cl)c(Cl)c1 (stereo unspecified)	0.911	8.85% (inactive)
CCOc1ccc(-n2c(SCC(=O)NCc3ccco3)nc3c(c2=O)SCC3)cc1	0.865	13.5% (inactive)
C[C@H](CO)N1C[C@H](C)[C@@H](CN(C)C(=O)Nc2ccccc2)Oc2ccc(NC(=O)Nc3ccc4c(c3)OCO4)cc2C1=O	2.17	-117% (active)
COc1ccc(Cl)cc1NC(=O)CCc1ccccc1	0.97	3% (inactive)
O=[N+]([O-])c1ccc2n[nH]nc2c1	1.02	-2.4% (inactive)

Structure (SMILES)	activation factor	activity change, negative = activation
COc1ccc(C2CC(c3ccc(Cl)cc3)=NN2c2ccc(S(N)(=O)=O)cc2)cc1 (stereo unspecified)	1.6	-59.8% (inactive)
O=C(NCc1ccc(Cl)cc1Cl)C1CCN(S(=O)(=O)c2ccc3c(c2)OCCCO3)CC1	1.48	-48.2% (inactive)
COC(=O)C1=NN(c2ccccc2)C2(S1)SC(C(C)=O)=C(C)N2c1ccccc1 (stereo unspecified)	0.92	8% (inactive)
O=C(Nc1ccc2c(c1)N(Cc1ccccc1)C(=O)c1ccccc1S2)NC1CC1	2.45	-145% (active)
CCCN(CCC)C(=O)c1ccc2c(c1)OCO2	1.05	-5.1% (inactive)
Oc1ccccc1C1=NOC(O)(C(F)F)C1 (stereo unspecified)	0.928	7.2% (inactive)
O=C(CCn1cnc2ccccc2c1=O)Nc1cccc(Cl)c1	1.01	-1.4% (inactive)
Cc1cc(NC(=O)Nc2ccc(Cl)cc2)n(-c2ccccc2)n1	2.07	-107% (active)
COc1cccc(NC(=O)Nc2ccc(C(C)(C)C)cc2)c1	2.18	-118% (active)
O=C(Nc1cccc(Cl)c1)Nc1cccc(Cl)c1	3.21	-221% (active)
COc1cccc(C(C)NC(=O)Nc2cccc(C(F)(F)F)c2)c1 (stereo unspecified)	3.84	-284% (active)
O=C(NC1CCCCCCC1)c1cnccn1	0.972	2.85% (inactive)
Cn1c(CNC(=O)Nc2cccc(Cl)c2)nnc1SCc1ccccc1	1.52	-52% (inactive)
CN1CCN(C(CNS(=O)(=O)c2ccc(F)cc2)c2cccnc2)CC1 (stereo unspecified)	1.1	-10.1% (inactive)
COC(=O)c1c(NC(=O)c2ccccc2)sc(Cc2ccccc2)c1C	1	-0.05% (inactive)
C[C@@H]1NC(=O)c2cc([N+](=O)[O-])cc(I)c2OCC[C@@H](C(=O)NC(CC(=O)O)C(N)=O)NC(=O)[C@H](CC(N)=O)NC1=O (stereo partly specified) (AN[hSer(Ph(2-I,4-NO2,6-CO))][ξD]-NH2; lactam N-3)	1.15	-14.8% (inactive)
CCOc1ccc(-n2cc(C(=O)Nc3cccc(Cl)c3)c3cc(OC)c(OC)cc3c2=O)cc1	1.1	-10.2% (inactive)
CCOc1cccc(CN2CCC(n3nccc3NC(=O)CCCc3ccccc3)CC2)c1	2.3	-130% (active)
COc1ccc(C2CC(c3ccc(C(F)(F)F)cc3)=NN2c2ccc(S(N)(=O)=O)cc2)cc1 (stereo unspecified)	1.37	-36.7% (inactive)
CC[C@]1(C(=O)OC)[C@H]2C(=O)N(C)C(=O)[C@H]2[C@H]2CN(C)C(=NC3CCCCC3)N21	0.984	1.6% (inactive)
CCc1ccc(NC(=O)C2CCN(S(=O)(=O)c3ccc4c(c3)CC(C)N4C(C)=O)CC2)cc1 (stereo unspecified)	1.49	-48.7% (inactive)
COc1ccc(S(=O)(=O)Nc2cc(C(C)C)c(O)cc2C)cc1	0.996	0.45% (inactive)
Cc1ccc(S(=O)(=O)N2CCC(C(=O)Nc3ccc(C(C)C)cc3)CC2)cc1	3.49	-249% (active)
